# The panel holds about 83,000 compounds, 20% with a hit somewhere; the sample as a whole holds those more often.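 Activity criterion: percent growth below 10, measured after cells in 96-well plates were exposed to a single compound concentration for 48 hours.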 Active and inactive are the calls of the source.
# Tested on: HL-60(TB) leukemia
# Experiment: NCI-60 one-dose screen, 48 h (100 = growth as untreated, 0 = no growth, -100 = all killed)
# Details: 10 µM unless noted
row,Compound,growth
1,CCN1CCCC(Nc2cc(C)nc(/N=C(/N)Nc3ccc(Cl)c(Cl)c3)n2)C1 (stereo not drawn),-42.7% (active)
2,Cc1ccc(/C=C2\COc3ccc(O)c(O)c3C2=O)cc1,-15% (active)
3,CCN(CC)CCOc1nc2c3ccc(Cl)cc3nn2c2ccccc12,19.5% (inactive)

# — PubChem BioAssay (NCI)
